Where two headings read alike, the source gives them in different places. The campaign covered roughly 13,000 compounds. About 3,200 (25%) showed an effect of 50% or more. This is one part of the list.
Tested on: P. falciparum stage V gametocytes
Parameters: BacTiter-Glo ATP luminescence viability of purified stage V gametocytes in 384-well plates, per cent inhibition versus DMSO
Settings: 48 h, 5 µM, inhibitor

Row | Compound | % Inhibition | % Inhibition (% Inhibition)
1 | CN(C(=O)C1(c2ccc(Cl)cc2)CC1)C1CCN(CCCCCNC(=O)/C=C/c2ccc(Cl)c(Cl)c2)CC1 [TCMDC-139987] | -12.99% | –
2 | O=C(Nc1ccccc1C(F)(F)F)NC1CCC(CN2CCC(c3c[nH]c4ccccc34)CC2)CC1 (stereo not drawn) [TCMDC-140177] | – | -23.5%
3 | O=C(Nc1cccc(CN2CCCN(Cc3cccc(O)c3)CC2)c1)c1cc2ccccc2s1 [TCMDC-141875] | -26.68% | –
4 | O=C(NCC1CCN(CCN2CCC(c3cn(CCO)c4ccccc34)CC2)CC1)c1ccc(-c2ccc(C(F)(F)F)cc2)cc1 [TCMDC-138856] | 114.3% | –
5 | CCCNC(=O)c1ccnc(-c2ccc(CNC3Cc4ccccc4C3)cc2)c1 [TCMDC-134255] | 1.364% | –
6 | Cc1cccc2nc(-c3ccc(-c4ccc(CN5CCCC(O)C5)cc4)cc3)[nH]c12.O=C(O)C(F)(F)F (stereo not drawn) [TCMDC-133826] | 35.59% | –
7 | Cn1nc(-c2ccc(S(=O)(=O)NC3CCC(CN4CCC(c5c[nH]c6ccccc56)CC4)CC3)s2)cc1C(F)(F)F (stereo not drawn) [TCMDC-140166] | – | 62.77%
8 | CNc1nc(NN=Cc2ccccc2Cl)nc(Nc2cccc(C(F)(F)F)c2)n1 [TCMDC-124188] | -11.55% | –
9 | Nc1nccc2ccc(-c3ccsc3)cc12 [TCMDC-133431] | 53.31% | –
10 | CCOc1cc(CNCCCCCCNCc2cc(OCC)c(OCC)c3ccccc23)c2ccccc2c1OCC [TCMDC-137939] | 106% | –
11 | COc1ccc(-c2ccc(CNCc3ccsc3)cc2)cc1S(=O)(=O)NCCN1CCCC1 [TCMDC-132283] | 107.3% | –
12 | CC(C)(C)CNc1noc(-c2sccc2Br)n1 [TCMDC-134187] | -20.57% | –
13 | COc1ccc(C(=O)N2CCC3(CC2)C(=O)N(CC(=O)NC2CCCCC2)CN3c2ccccc2)c(OC)c1 [TCMDC-125169] | -35.99% | –
14 | Cc1cccc2[nH]c(-c3cccc(-c4cccc(NC(=O)c5ccncc5)c4)c3)nc12 [TCMDC-136965] | -36.15% | –
15 | Cc1ccc(NC(C)C(=O)Nc2ccc(C#N)cc2)cc1S(=O)(=O)N1CCCCC1 (stereo not drawn) [TCMDC-124508] | -17.26% | –
16 | COc1ccc2nccc([C@@H](O)CN3CCC(NC(=O)/C=C/c4c[nH]c5c(C)cccc45)CC3)c2c1 [TCMDC-141000] | -6.826% | –
17 | CCCc1c(C(=O)OCC)c2cc(O)ccc2n1-c1ccc(OC)cc1 [TCMDC-125126] | -66.75% | –
18 | COc1ccc2ncc(C#N)c(CCN3CCC(NCc4ccc5c(c4)OCCO5)CC3)c2c1 [TCMDC-135664] | 6.84% | –
19 | COc1ccc(-c2cnc3[nH]cc(-c4ccc(CCC(=O)O)cc4)c3c2)cn1 [TCMDC-136240] | 35.75% | –
20 | O=C1OC2(CN1CC1CCN(Cc3ccc(O)cc3Cl)C1)c1ccccc1-c1ccccc12 (stereo not drawn) [TCMDC-136313] | 14.23% | –
21 | CO/C(=C\C=C\c1cc2cc(Cl)c(Cl)cc2[nH]1)C(=O)NCCCN1CCN(c2cccc(Cl)c2)CC1 [TCMDC-139141] | 15.28% | –
22 | CCN(C)C(=O)n1ncc2c3c(N)nc(N)nc3ccc21 [TCMDC-137828] | 19.76% | –
23 | O=C(Nc1ccc(C(F)(F)F)cc1)c1ccc(S(=O)(=O)NC2CCN(CC3CCCCC3)C2)cc1 (stereo not drawn) [TCMDC-133674] | -14.42% | –

Row | Compound | % Inhibition | % Inhibition (% Inhibition)
24 | COc1cc(O)c2c(=O)c(OC)c(-c3cccc(Cl)c3OCC(=O)O)oc2c1OC [TCMDC-131682] | 2.376% | –
25 | CN(C)Cc1c(O)ccc2[nH]c(-c3cccc(F)c3)nc12 [TCMDC-136535] | -72.73% | –
26 | CCOC(=O)[C@H](Cc1cccc2ccccc12)NC(=O)[C@H](CCC(=O)OC(C)(C)C)NC(=O)c1ccc(N(C)Cc2cnc3nc(N)nc(N)c3n2)cc1 [TCMDC-137288] | 41.06% | –
27 | CCOC(=O)NC1=NC(C)(C)N(OCc2cccc3c2ccc2ccccc23)C(NC(=O)OCC)=N1 [TCMDC-131339] | 9.295% | –
28 | CCn1c(C(C)C)cc2c3c(N)nc(N)nc3ccc21 [TCMDC-137856] | 56.38% | –
29 | NC(N)=Nc1nc(-c2cccc(NC(=O)Cc3ccccc3)c2)cs1 [TCMDC-139599] | 13.87% | –
30 | CCN(CC)CCN(Cc1ccc(-c2ccc(C(F)(F)F)cc2)cc1)C(=O)Cn1c(CCc2ccc(F)c(F)c2)nc(=O)c2ccccc21 [TCMDC-140948] | 78.31% | –
31 | Cc1cccc2[nH]c(-c3cccc(-c4cccc(NC(=O)c5cnn6cccnc56)c4)c3)nc12 [TCMDC-136867] | -0.6551% | –
32 | OCCCCCCNc1ccnc2[nH]c3ccc(I)cc3c12 [TCMDC-131830] | 10% | –
33 | Cc1cc(-c2cccc(CNC3CCN(C)CC3)c2)ccc1S(=O)(=O)NC1CCC1 [TCMDC-132380] | 72.06% | –
34 | Cc1ccc(CNC(=O)[C@H](Cc2ccccc2)Nc2cc(C)nc(NCCc3ccc(F)cc3)n2)cc1 [TCMDC-134788] | 66.59% | –
35 | CN1CCN(c2nc(NCCNc3ccc([N+](=O)[O-])cc3)c3ccccc3n2)CC1 [TCMDC-124567] | 35.05% | –
36 | COc1ccc(-c2csc3ncnc(Cl)c23)cc1OC [TCMDC-125316] | 38.88% | –
37 | FC(F)(F)c1ccc2c(NCCCNc3ccnc4cc(C(F)(F)F)ccc34)ccnc2c1 [TCMDC-137736] | 28.34% | –
38 | O=C(NC1CCN(Cc2ccccc2)CC1)c1cccc(-c2nc3ccc(Cl)cc3[nH]2)c1 [TCMDC-140425] | 27.77% | –
39 | Clc1ccc2c(NCCc3ccccc3)ccnc2c1 [TCMDC-138551] | -1.928% | –
40 | COc1ccc(C[C@H](N)C(=O)N[C@H]2[C@@H](O)[C@H](n3cnc4c(N(C)C)ncnc43)O[C@@H]2CO)cc1 [TCMDC-123927] | – | 96.23%
41 | CS(=O)(=O)c1cccc(-c2cnc(N)c3cc(-c4ccc(F)cc4)ccc23)c1 [TCMDC-134492] | 11.87% | –
42 | COCCNCc1cccc(-c2cccc(CN(C(=O)Nc3ccccc3)C3CCN(Cc4ccccc4)CC3)c2)c1 [TCMDC-140586] | 56.29% | –
43 | C=CC(C)C1OC(=O)c2cc(OC)cc(OC)c21 (stereo not drawn) [TCMDC-138676] | 102.9% | –
44 | Cc1ccccc1C1CCN(C2CCC(NC(=O)/C=C/c3c[nH]c4ccccc34)CC2)CC1 (stereo not drawn) [TCMDC-134103] | -47.56% | –
45 | CN1CCC(Oc2cc(CN3CC[C@H](NC(=O)c4ccc(Cl)c(Cl)c4)C3)ccc2I)C1 (stereo partly drawn) [TCMDC-140266] | 15.84% | –
46 | Cn1nc(-c2ccc(S(=O)(=O)NC3CCC(CN4CCC(c5c[nH]c6ccccc56)CC4)CC3)s2)cc1C(F)(F)F (stereo not drawn) [TCMDC-140174] | – | 96.23%

Row | Compound | % Inhibition | % Inhibition (% Inhibition)
47 | Cc1ccc(NC(=O)NCCCCCN2CCC(c3c[nH]c4ccccc34)CC2)cc1I [TCMDC-139200] | 66.97% | –
48 | CCN(CC)c1nc(-c2ccccc2)cc(-c2ccccc2)c1C#N [TCMDC-125830] | -26.16% | –
49 | CC1CCN(Cc2c(O)ccc3c(=O)c(-c4nc5ccccc5s4)c(N)oc23)CC1 [TCMDC-124313] | 12.71% | –
50 | CCc1ccc(CN2CCC(CN(c3ccc(N4CCOCC4)c(F)c3)S(=O)(=O)c3ccc(C(C)(C)CC)cc3)CC2)cc1 [TCMDC-135290] | -12.43% | –
51 | O=C(Nc1ccccc1-c1nc2ccccc2s1)C(Cl)(Cl)Cl [TCMDC-123676] | 7.005% | –
52 | CCCn1c(=N)c(C(=O)NCCc2ccccc2)cc2c(=O)n3cccc(C)c3nc21 [TCMDC-125084] | 4.719% | –
53 | COc1ccc(Cc2c(Cl)nc3nc(N)nc(N)c3c2C)c(OC)c1OC [TCMDC-137688] | 14.16% | –
54 | COc1ccc2nccc([C@@H](O)CN3CCC(NC(=O)[C@@H]4Cc5ccccc5CN4C(=O)OC(C)(C)C)CC3)c2c1 [TCMDC-141035] | 29.65% | –
55 | O=C(Nc1ccccc1C(F)(F)F)NC1CCC(CN2CCC(c3c[nH]c4ccccc34)CC2)CC1 (stereo not drawn) [TCMDC-140197] | – | 5.962%
56 | CN(C)c1cccc(NC(=O)NC2N=C(c3ccccc3)c3ccccc3N(CC(=O)N(C)c3ccccc3)C2=O)c1 (stereo not drawn) [TCMDC-131985] | 33.13% | –
57 | O=C(Nc1ccc(-c2cccc(-c3nc4ccc(C(F)(F)F)cc4[nH]3)c2)cc1)c1ccc(=O)[nH]n1 [TCMDC-137032] | 18.19% | –
58 | Cc1cc(C(=O)N[C@H]2CCN(Cc3ccc(OCCCN(C)C)cc3)C2)ccc1Br [TCMDC-140368] | 17.03% | –
59 | CCNCc1cccc(-c2ccc3ccnc(N)c3c2)c1 [TCMDC-136869] | 65.98% | –
60 | CC[C@H]1CN2CC[C@H]1C[C@H]2[C@H](O)c1cc(/C=C/c2ccc(F)cc2)nc2ccc(OC)cc12 [TCMDC-141367] | 91.47% | –
61 | COc1ccc2nccc([C@@H](O)CN3CCC(NC(=O)c4cccc(-c5cc(C)no5)c4)CC3)c2c1 [TCMDC-141133] | -80.32% | –
62 | CC(C)(C)c1ccc(CN2CCC(CNC(=O)c3cc(-c4ccccc4F)cs3)C2)cc1 (stereo not drawn) [TCMDC-134443] | 104.8% | –
63 | CC(Oc1ccc(Cl)cc1)C(=O)N(C)C1CCN(CCCCCNC(=O)/C=C/c2ccc(Cl)c(Cl)c2)CC1 (stereo not drawn) [TCMDC-139989] | -40.26% | –
64 | CC(Cc1ccc(NC(=O)c2ccc(CC(C)NCc3ccc(Cl)c(Cl)c3)cc2)cc1)NCCc1cccc(Cl)c1 (stereo not drawn) [TCMDC-139806] | 8.931% | –
65 | COc1ccc(C[C@H](N)C(=O)N[C@H]2[C@@H](O)[C@H](n3cnc4c(N(C)C)ncnc43)O[C@@H]2CO)cc1 [TCMDC-123493] | – | 123.8%
66 | Cc1nc(-c2cccc(NCc3ccccc3)c2)[nH]c1C [TCMDC-133419] | -26.98% | –
67 | COc1ccc(C=C2SC(=N)N(c3ccccc3OC)C2=O)cc1 [TCMDC-124486] | 37.63% | –
68 | Cc1ccc(Cc2cccc3nc(N)nc(N)c23)cc1 [TCMDC-137730] | -6.399% | –
69 | Cc1ccc(N2CCN(CCCCNC(=O)c3ccc(NC(=O)c4ccc(Cl)cc4)cc3)CC2)c(C)c1 [TCMDC-138507] | 8.523% | –
